Assay results taken from PubChem BioAssay (NCI).
The panel holds about 83,000 compounds, 20% with a hit somewhere; the sample as a whole holds those more often.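 Values shown are percent growth following 48 h exposure of cells in 96-well plates to a single concentration of compound; below 10 was considered active.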 The source made the active and inactive calls.

How the values were obtained:
Assay in all cases: NCI-60 one-dose screen, 48 h (100 = growth as untreated, 0 = no growth, -100 = all killed)
Details in all cases: 10 µM unless noted
NCI-H23 lung = test system: NCI-H23 lung
NCI-H226 lung = test system: NCI-H226 lung
NCI-H322M lung = test system: NCI-H322M lung
HOP-62 NSCLC = test system: HOP-62 NSCLC
NCI-H460 lung = test system: NCI-H460 lung
HOP-92 NSCLC = test system: HOP-92 NSCLC
NCI-H522 lung = test system: NCI-H522 lung
A549/ATCC NSCLC = test system: A549/ATCC NSCLC
786-0 renal = test system: 786-0 renal
COLO 205 colon = test system: COLO 205 colon
DU-145 prostate = test system: DU-145 prostate
K-562 leukemia = test system: K-562 leukemia
MALME-3M melanoma = test system: MALME-3M melanoma
MDA-MB-231 breast = test system: MDA-MB-231 breast
RXF 393 renal = test system: RXF 393 renal
SF-268 CNS = test system: SF-268 CNS
SF-295 CNS = test system: SF-295 CNS
SF-539 CNS = test system: SF-539 CNS
UACC-257 melanoma = test system: UACC-257 melanoma
M14 melanoma = test system: M14 melanoma

Measured: growth

CS(=O)(=O)c1cccc(-c2c(-c3cccc(OS(N)(=O)=O)c3)nc3sccn23)c1
inactive: NCI-H23 lung 108% | NCI-H226 lung 92.5% | NCI-H322M lung 98.2% | HOP-62 NSCLC 93.8% | NCI-H460 lung 105% | HOP-92 NSCLC 77.8% | NCI-H522 lung 96.9% | A549/ATCC NSCLC 106% | 786-0 renal 101% | COLO 205 colon 117% | DU-145 prostate 113% | K-562 leukemia 100% | MALME-3M melanoma 102% | MDA-MB-231 breast 93% | RXF 393 renal 107% | SF-268 CNS 101% | SF-295 CNS 98.3% | SF-539 CNS 93.5% | UACC-257 melanoma 106% | M14 melanoma 105%

COc1ccc(-c2nnc3n(C)c(=O)c4ccccc4n23)cc1N
inactive: NCI-H23 lung 46.6% | NCI-H226 lung 70.1% | NCI-H322M lung 39.5% | HOP-62 NSCLC 23.3% | NCI-H460 lung 13.6% | HOP-92 NSCLC 49.9% | NCI-H522 lung 18.8% | A549/ATCC NSCLC 28.6% | 786-0 renal 23% | DU-145 prostate 33.3% | K-562 leukemia 12.1% | MALME-3M melanoma 51.9% | MDA-MB-231 breast 41% | SF-268 CNS 55.8% | SF-295 CNS 10.7% | UACC-257 melanoma 49.8% | M14 melanoma 13.6%
active: COLO 205 colon -22.2% | RXF 393 renal -10.5% | SF-539 CNS -5.87%

CC(=O)c1cc(O)c2ccccc2c1O
inactive: NCI-H23 lung 85.9% | NCI-H226 lung 92.9% | NCI-H322M lung 105% | HOP-62 NSCLC 87.4% | NCI-H460 lung 103% | HOP-92 NSCLC 92.6% | NCI-H522 lung 78.7% | A549/ATCC NSCLC 99.7% | 786-0 renal 97.8% | COLO 205 colon 116% | DU-145 prostate 126% | K-562 leukemia 58% | MALME-3M melanoma 95.9% | MDA-MB-231 breast 87.2% | RXF 393 renal 111% | SF-268 CNS 124% | SF-295 CNS 108% | SF-539 CNS 97.5% | UACC-257 melanoma 96.5% | M14 melanoma 105%

CCn1c(SCC(=O)c2ccc(Br)cc2)nnc1-c1ccncc1
inactive: NCI-H23 lung 105% | NCI-H226 lung 99% | NCI-H322M lung 110% | HOP-62 NSCLC 109% | NCI-H460 lung 108% | HOP-92 NSCLC 114% | NCI-H522 lung 96% | A549/ATCC NSCLC 106% | 786-0 renal 114% | COLO 205 colon 114% | DU-145 prostate 103% | K-562 leukemia 91.5% | MALME-3M melanoma 105% | MDA-MB-231 breast 106% | RXF 393 renal 113% | SF-268 CNS 96.5% | SF-295 CNS 101% | SF-539 CNS 99.3% | UACC-257 melanoma 107% | M14 melanoma 108%

CC1=C(CCC(C)N(C)Cc2ccc(OCCCN3CCCC3)cc2)C(C)(C)CCC1 (stereo not given)
inactive: NCI-H23 lung 64% | NCI-H226 lung 85.5% | NCI-H322M lung 55.5% | HOP-62 NSCLC 36.6% | HOP-92 NSCLC 27.3% | A549/ATCC NSCLC 37.8% | 786-0 renal 17.3% | DU-145 prostate 65.3% | SF-268 CNS 48.2%
active: NCI-H460 lung 5.81% | NCI-H522 lung -52.2% | COLO 205 colon -78.8% | K-562 leukemia -22.2% | MALME-3M melanoma -89.4% | MDA-MB-231 breast -43.6% | RXF 393 renal -37.5% | SF-295 CNS -4.45% | SF-539 CNS -79% | UACC-257 melanoma -74.3% | M14 melanoma -77.2%

O=C1/C(=C/c2ccc(-c3ccc(Br)cc3)o2)SC(=S)N1CCc1ccc(O)cc1
active: 786-0 renal 5.73% | COLO 205 colon -27.8% | K-562 leukemia 3.25%
inactive: NCI-H23 lung 75.8% | NCI-H226 lung 90.2% | NCI-H322M lung 84.5% | HOP-62 NSCLC 90.6% | NCI-H460 lung 60.3% | HOP-92 NSCLC 60% | NCI-H522 lung 13.7% | A549/ATCC NSCLC 67.5% | DU-145 prostate 15.7% | MALME-3M melanoma 73.5% | MDA-MB-231 breast 82.9% | RXF 393 renal 80.5% | SF-268 CNS 44.4% | SF-295 CNS 100% | SF-539 CNS 86.5% | UACC-257 melanoma 77.4% | M14 melanoma 50.9%

NC(=O)c1c(NC(=O)c2ccccc2)sc2c1CCC(=O)C2
inactive: NCI-H226 lung 16.2% | NCI-H322M lung 88.2% | HOP-62 NSCLC 45.1% | NCI-H460 lung 11.6% | A549/ATCC NSCLC 30% | 786-0 renal 28% | DU-145 prostate 35% | RXF 393 renal 18.7% | SF-268 CNS 17.7% | SF-295 CNS 33.4% | SF-539 CNS 16.1% | M14 melanoma 20.9%
active: NCI-H23 lung 5.93% | HOP-92 NSCLC -11.5% | NCI-H522 lung -9.03% | COLO 205 colon -49.9% | K-562 leukemia 5.24% | MALME-3M melanoma 7.31% | MDA-MB-231 breast 0.799% | UACC-257 melanoma 4.86%

COc1ccc2nc3ccc(OC)cc3c(SCCCN)c2c1
active: K-562 leukemia -33.6%
inactive: NCI-H23 lung 74.5% | NCI-H226 lung 97.8% | NCI-H322M lung 114% | HOP-62 NSCLC 79.8% | NCI-H460 lung 110% | HOP-92 NSCLC 43.6% | NCI-H522 lung 57.7% | A549/ATCC NSCLC 79.6% | 786-0 renal 49% | COLO 205 colon 48.9% | DU-145 prostate 19.8% | MALME-3M melanoma 95% | MDA-MB-231 breast 102% | RXF 393 renal 49.1% | SF-268 CNS 94.1% | SF-295 CNS 95.9% | SF-539 CNS 108% | UACC-257 melanoma 105% | M14 melanoma 81%
